Experimental data as given in PubChem BioAssay AID1851 (National Center for Advancing Translational Sciences (NCATS), 2009).
The whole screen tested about 16,000 compounds, of which about 5,100 (32%) were called active. Roughly 25% stayed inconclusive and do not appear here. Calls follow the shape of the dose curve; as a rule, active = well fitted curve in the direction sought with a large enough effect; inconclusive = small, poorly fitted or top-dose-only effect, or effect the other way; inactive = no such curve, though single readings can be large or run the other way. The list shows a part of the results.
% is scaled to controls: 0 for no effect and ±100 for the full control effect.

The compounds below were run against Cytochrome P450 3A4 (Homo sapiens) (UniProt P08684) (assay: Cytochrome panel assay with activity outcomes). Conditions: recombinant CYP, pro-luciferin dealkylation, luminescence, p450-cyp3a4; series mostly up to 57.1 µM; activity, negative = inhibition: at the top concentration.
Cytochrome P450 3A4 (Homo sapiens), sequence (P08684 whole entry, looked up): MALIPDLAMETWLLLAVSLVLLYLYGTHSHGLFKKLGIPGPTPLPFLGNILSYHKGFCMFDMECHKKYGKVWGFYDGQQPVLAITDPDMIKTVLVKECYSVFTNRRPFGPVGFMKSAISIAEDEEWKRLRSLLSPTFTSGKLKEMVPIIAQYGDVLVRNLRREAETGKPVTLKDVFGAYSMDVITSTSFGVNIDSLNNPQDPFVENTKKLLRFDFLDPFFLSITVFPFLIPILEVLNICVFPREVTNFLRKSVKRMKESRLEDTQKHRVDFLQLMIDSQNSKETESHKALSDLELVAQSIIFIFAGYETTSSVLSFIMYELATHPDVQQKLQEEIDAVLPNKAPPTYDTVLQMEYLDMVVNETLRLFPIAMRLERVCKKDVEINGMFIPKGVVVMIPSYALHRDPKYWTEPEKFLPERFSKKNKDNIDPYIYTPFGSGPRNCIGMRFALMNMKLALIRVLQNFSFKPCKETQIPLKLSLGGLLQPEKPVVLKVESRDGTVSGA
With `COc1ccc(-n2c(=O)c(-c3ccccc3)nc3cnc(N4CCOCC4)nc32)cc1` the “activity, negative = inhibition” value was -13.6% (inactive). With `O=C(Nc1ccccc1C(=O)NCCc1ccccc1)c1ccco1` the AC50 was 14.1 µM (active). `CC[N+](CC)(CC)CC` was tested, and the “activity, negative = inhibition” value was -3.53% (inactive). In the case of `CN1CCN(c2ncc3ncc(=O)n(-c4ccccc4)c3n2)CC1`, the AC50 is reported as “inactive”. `C=CCSc1nn2c(=O)c3ccccc3nc2s1` was tested, and the AC50 was 20 µM (active). `COC(=O)C1=C(C)N=C2SC(C)C(=O)N2C1/C=C/c1ccccc1` (stereo not given) was tested, and the AC50 was 12.6 µM (active). `CC(=O)c1cnc2cc(C)nn2c1C` was tested, and the “activity, negative = inhibition” value was 27% (inactive). In the case of `COc1ccc(/C=C(\C#N)C(N)=O)cc1OC`, the activity, negative = inhibition is reported as -6.66% [at 11.4 µM] (inactive). In the case of `CCCc1nnc(NC(=O)Cn2cnc3ccccc3c2=O)s1`, the “activity, negative = inhibition” value is reported as -10.1% (inactive). With `CCOC(=O)c1sc2nc3c(cc2c1N)COC(C)(CC)C3` (stereo not given) the activity, negative = inhibition was 1.93% [at 11.4 µM] (inactive). With `CC(C)[C@H](NC(=O)OC(C)(C)C)[C@@H](O)CC(=O)OC(C)(C)C` the activity, negative = inhibition was -23.3% [at 11.4 µM] (inactive). For `N#Cc1c(-c2ccc3c(c2)OCO3)ccn2nc(-c3cccc(C(F)(F)F)c3)nc12`, the “activity, negative = inhibition” value was 13.4% (inactive). For `COc1cc2c(cc1NC(=O)c1cc(-c3cccnc3)nc3ccc(C)cc13)oc1ccccc12`, the AC50 was 3.98 µM (active). For `CCN(C(=O)c1cnc(N2CCN(c3ncccn3)CC2)c2ccccc12)c1cccc(Cl)c1`, the AC50 was 6.31 µM (active). In the case of `O=C1NCCc2c1[nH]c1ccccc21`, the activity, negative = inhibition is reported as 17.8% [at 2.29 µM] (inactive). With `COc1ccc(Cc2nc3ccc(S(=O)(=O)N4CCOCC4)cc3[nH]2)cc1OC` the AC50 was 12.6 µM (active). `C[N+](C)(C)CCCCCCCCCC[N+](C)(C)C` was tested, and the activity, negative = inhibition was 11.2% [at 25.6 µM] (inactive). `COC(=O)[C@@H](NC(=O)Nc1ccc(C(C)=O)cc1)C(C)C` was tested, and the “activity, negative = inhibition” value was -1.62% (inactive). For `Cn1ncc(C#N)c1/N=C/N1CCCCCC1`, the “activity, negative = inhibition” value was -16.3% (inactive). In the case of `CC(C)(C)c1nc(SCC(=O)Nc2ccc3c(c2)OCCO3)c2ccccc2n1`, the AC50 is reported as 7.08 µM (active). `C/C(CCc1ccc2c(c1)OCO2)=N\N=C1\NC(=O)CC(C(=O)Nc2ccccc2)S1` (stereo not given) was tested, and the AC50 was 2.24 µM (active). In the case of `CC(=O)Nc1nnc(SCc2ccc(F)cc2)s1`, the “activity, negative = inhibition” value is reported as -13.1% (inactive). With `Cc1ccc(C)c(NC(=O)Cn2c([N+](=O)[O-])cnc2C)c1` the “activity, negative = inhibition” value was -16.5% (inactive). `CO[C@@H]1COC(=O)CCC[C@@H](C)[C@H](OC)COC(=O)[C@H](Cc2ccccc2)NC(=O)C/C=C\[C@H]1C` was tested, and the AC50 was 3.98 µM (active). With `Cc1nc(Sc2ccccc2)c(C#N)cc1-c1ccccc1` the AC50 was “inactive”. For `CC(=O)c1sc(NC(=O)C(C)C)nc1C`, the “activity, negative = inhibition” value was -11.3% (inactive). For `COc1ccc2[nH]cc(CCNc3nc(-c4ccc(N(C)C)cc4)nc4ccccc34)c2c1`, the AC50 was 2.51 µM (active). For `O=C(c1ccc(Cl)cc1)N1CCCC(c2ccccc2)=N1`, the activity, negative = inhibition was 13% [at 2.29 µM] (inactive). `COc1ccc2[nH]cc(CCNc3nc(-c4ccc(C(=O)N(C)C)cc4)nc4ccccc34)c2c1` was tested, and the AC50 was 2.51 µM (active). For `COc1ccc(/C(C)=N/NC(=O)c2ccc(CSc3cccc4cccnc34)cc2)cc1OC`, the AC50 was 3.16 µM (active).
